Bioassay records deposited in PubChem BioAssay by National Center for Advancing Translational Sciences (NCATS).
CHX counter = counter-screen hit for Shiga toxin inhibitors, cycloheximide. 300,000 compounds, 12% hits. max response, %. cell reporter, cycloheximide protein synthesis inhibition counterscreen; in the data active = max response mostly above about 13%, no sharp cut-off; inactive = mostly below about 14%; also: read at 38.3 µM for the half of the compounds with a filed dose
Pf growth 96h = P. falciparum growth inhibition at 96 hours; 320,000 compounds, 6.9% hits; Potency, µM (series often up to 28.7 µM), usual class: inhibitors; P. falciparum luciferase reporter growth, 96 h
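Two-generation exposure (96 h) targets delayed-death phenotype. Reporter parasites carrying integrated firefly luciferase, in red cells at 2% hematocrit and 0.05% parasitemia final, kept at 37 C, 5% CO2; luminescence loss indicates inhibition.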
Shiga toxin inh = blocks Shiga toxin action in Vero cells. 290,000 compounds, 9.2% hits. AID 2315. Vero cells, Shiga toxin protein synthesis inhibition reporter. inhibition, % at 38.7 µM; in the data active = inhibition mostly above about 28%, no sharp cut-off; inactive = mostly below about 43%
Pf growth 48h = inhibits P. falciparum growth in the first generation, 48 h; P. falciparum luciferase growth in erythrocytes, 48 h; 310,000 compounds, 5.9% hits; Potency, µM (top dose mostly 28.7 µM), actives largely listed as inhibitors
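Compounds are pin-transferred into medium, infected erythrocytes (2% hematocrit, 0.1% parasitemia final) are added, and plates sit one parasite generation at 37 C in 5% CO2. Detection reagent is then added and luminescence measured.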
LmPK inhibitor = LmPK (Leishmania mexicana) enzyme inhibition; 290,000 compounds, 0.37% hits; AID 1721; Q27686; purified LmPK, Kinase-Glo ATP luminescence, 1 h; Potency, µM (doses to about 57.5 µM), usual class: inhibitors
Target sequence (Q27686 whole entry, looked up): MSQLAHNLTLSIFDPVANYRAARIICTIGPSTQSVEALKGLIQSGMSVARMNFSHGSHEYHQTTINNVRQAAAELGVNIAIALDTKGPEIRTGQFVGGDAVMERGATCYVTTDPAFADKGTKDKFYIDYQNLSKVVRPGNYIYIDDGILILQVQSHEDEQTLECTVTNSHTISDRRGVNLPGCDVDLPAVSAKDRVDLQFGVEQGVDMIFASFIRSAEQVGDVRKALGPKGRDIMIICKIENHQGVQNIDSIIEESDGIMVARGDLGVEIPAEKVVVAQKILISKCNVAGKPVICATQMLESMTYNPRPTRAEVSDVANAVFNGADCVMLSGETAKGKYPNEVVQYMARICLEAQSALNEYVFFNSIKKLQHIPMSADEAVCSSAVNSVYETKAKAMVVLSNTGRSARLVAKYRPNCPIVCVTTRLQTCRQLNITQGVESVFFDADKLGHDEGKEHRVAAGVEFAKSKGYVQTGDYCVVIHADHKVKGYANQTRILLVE
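Purified LmPK (0.1 nM) converted ADP (0.1 mM) to ATP with PEP (0.5 mM) in imidazole buffer pH 7.2 with KCl and MgCl2, 1 h at room temperature. ATP was read by Kinase-Glo luminescence; data normalized to uninhibited and no-enzyme controls.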
Numbers stand for hits; . = inactive; ? = inconclusive; / = no result given; + = active, no number; [ ] = another dose, or the depositor's remark. Sampled rows, rich in hits. Any-hit rate of the full collection: about 22%. Unless noted, calls follow the shape of the dose curve; as a rule, active = well fitted inhibition curve with a large enough effect; inconclusive = small, poorly fitted or top-dose-only effect, or another doubt; inactive = no such curve, though single readings can be large or run the other way.

SMILES | CHX counter | Pf growth 96h | Shiga toxin inh | Pf growth 48h | LmPK inhibitor
Cc1ccc(NC(=O)c2ccc3c(c2)C(=O)N(c2ccccc2C)C3=O)nc1 | / | . | / | . | /
Cc1ccc(Nc2ccc(C(=O)O)cc2N)cc1 | 21.6 | ? | . | . | .
O=C1C(NS(=O)(=O)c2ccccc2)=C(N2CCN(c3ccc(F)cc3)CC2)C(=O)c2ccccc21 | . | ? | . | 13µM | .
CC1CCCN(CCOCCOc2ccc(Cl)cc2Br)C1 (configuration not stated) | . | 12µM | . | 12µM | .
COc1cccc(Nc2c(F)c(F)c(F)c(F)c2C(=O)O)c1 | . | 13.1µM | . | . | .
COc1cccc(-n2c(SC)nnc2-c2c[nH]c3ccccc23)c1 | . | 4.7µM | . | / | .
COC(=O)c1ccc(S(=O)(=O)c2ccc(Cl)cc2)c(N)c1 | . | . | . | . | .
Cc1cc(S(=O)(=O)N2CCCC2)ccc1OCC(=O)NCc1ccccn1 | . | . | . | . | .
CCOc1nc(C)ccc1-c1noc(-c2ccncc2)n1 | . | . | . | ? | .
O=[N+]([O-])c1ccc(CN2CCN(c3nc4ccccc4s3)CC2)cc1 | 12 | ? | . | . | .
Cc1ccc2nc(-c3ccccc3)cc(C(=O)N3CCN(c4ccccc4O)CC3)c2c1 | / | ? | / | 10.4µM | /
Cc1ccc(CN2Cc3cccc4c3[C@@H](CC2=O)[C@H](O)[C@H](O)C4)cc1 | / | . | / | . | /
Cc1cnc(C(=O)OCC(=O)c2cc(C)n(C)c2C)cn1 | . | . | . | . | .
COc1ccc(C)cc1NC(=O)c1cc2c(s1)CCC2 | 20 | ? | . | . | .
CN(C(=O)COC(=O)c1cc2ccccc2cc1O)C1CCCCC1 | / | . | / | . | /
O=C(NC(c1ccccc1)c1ccccc1)c1ccc(CO)cc1 | . | ? | . | ? | .
O=C(OCc1ccc(F)cc1)c1cc2ccccc2cc1O | 8.6 | ? | . | . | .
CN=CC1=C(O)c2ccccc2C1=O | 41 | . | 76 | . | .
O=C(Nc1nc(N2C(=O)c3ccccc3C2=O)n(-c2ccccc2)n1)c1ccc(F)cc1 | . | . | . | . | .
CN(CC1CCN(CCc2cccc(C(F)(F)F)c2)CC1)C(=O)c1ccc(F)cc1F | . | . | . | ? | .
C/C(=N\NC(=O)c1cccs1)c1ccc2ccccc2c1 | 36.9 | . | 41.3 | . | .
CN(CCOc1ccccc1Cl)Cc1ccccc1 | 13 | . | / | . | .
COc1cccc(C2=NOC(C(=O)NC(C)C)C2)c1 (configuration not stated) | . | / | . | ? | .
COc1ccc(N2C(=O)N3[C@H](c4ccc(Cl)cc4)[C@@H]4C(=O)N(C5CCCCC5)C(=O)[C@@H]4[C@]3(C)C2=O)cc1 | . | 2.33µM | . | ? | .
NS(=O)(=O)c1ccc(NC(=S)N2CCN(C(=O)C3CCCO3)CC2)cc1 (configuration not stated) | . | ? | . | . | .
SMILES | CHX counter | Pf growth 96h | Shiga toxin inh | Pf growth 48h | LmPK inhibitor
Cc1cc(C(=O)OCC(=O)c2ccc(Br)s2)c(C)o1 | 32.6 | . | . | . | .
CCN(CC(=O)Nc1ccc2c(c1)OCCO2)S(=O)(=O)c1ccc(F)cc1 | . | . | . | . | .
Cc1ccc(/C=C/C(=O)Nc2nccs2)o1 | 55 | . | 108 | . | .
O=C(Cn1cc[n+](CC(=O)c2ccccc2)c1)c1ccccc1 | . | ? | . | 1.04µM | .
Cc1ccc(C2C(C(=O)c3cccs3)=C(O)C(=O)N2CCN2CCOCC2)o1 (configuration not stated) | 24 | ? | 50 | . | .
CC(C1CCN(Cc2cn(C)nc2-c2cccc(Cl)c2)CC1)N1CCOCC1 (configuration not stated) | . | . | . | ? | .
Cc1ccc(C(C(=O)NCC2CCCO2)N(C(=O)c2snc(C(N)=O)c2N)c2ccccc2F)o1 (configuration not stated) | . | . | . | ? | .
COc1ccc(COc2ccccc2C(=O)Nc2ccccn2)cc1[N+](=O)[O-] | . | . | . | . | .
COc1ccc(CC(=O)Nc2ccc(S(=O)(=O)N3CCCCC3)cc2)cc1OC | . | . | . | . | .
COc1ccc2c(c1)CCc1c(C(=O)N(C)c3ccccc3)noc1-2 | 49 | ? | 123 | . | .
CC(CN(C)Cc1ccccc1)OC(=O)c1ccc2c(c1)OCCO2 (configuration not stated) | 31 | . | . | . | .
Cc1ccc(NC(=O)C2(c3ccccc3)CC2(Cl)Cl)cc1C (configuration not stated) | 66 | ? | 128 | ? | .
Cc1ccc(-n2nc3c(n2)/C(=N/O)CC/C3=N\O)cc1 | 43.7 | . | 48.5 | . | 14.1µM
CC(C)(C)c1ccc(S(=O)(=O)CCc2ccccn2)cc1 | 26.8 | . | 54.3 | / | .
CCCCOc1ccc(C(=O)N(CC)CC(=O)NCc2cccs2)cc1 | . | . | . | . | .
O=C(Nc1nc2cc3c(cc2s1)OCCO3)c1ccco1 | . | . | . | . | .
CCN(C(=O)CSc1nc2cc(C(=O)OC)ccc2c(=O)n1Cc1ccco1)c1cccc(C)c1 | . | . | . | 4.65µM | .
O=[N+]([O-])c1ccccc1S(=O)(=O)Nc1ccn(Cc2c(F)cccc2Cl)n1 | . | ? | . | . | .
NC1=NC[C@@H](Cc2ccc(O)cc2)N1CCc1cccc2ccccc12 | . | 1.9µM | . | 5.9µM | .
COc1cccc(C(=O)Nc2nnc(-c3ccc(OC)cc3OC)s2)c1 | . | . | . | . | .
Cc1sc2nc(CN3CCOCC3)[nH]c(=O)c2c1-c1ccccc1 | . | . | . | . | .
CCOC(=O)c1cccc(NC(=O)Cn2nc(C)n3cccc3c2=O)c1 | . | ? | . | . | .
Cc1cccc(N2CCN(C(=O)C3CCC(=O)N(Cc4ccccc4F)C3)CC2)c1C (configuration not stated) | 15 | 10µM | . | 9.3µM | .
CCN1CCN(c2nc(C)nc3c2sc(=S)n3C)CC1 | . | 3.7µM | . | . | .
CC1(C)CC(=O)N(c2ccc(Cl)cc2Cl)C(=O)C1 | . | . | . | . | .
SMILES | CHX counter | Pf growth 96h | Shiga toxin inh | Pf growth 48h | LmPK inhibitor
CC[N+](CC)(CC)CC(=O)Nc1ccc(SC(F)F)cc1 | . | . | . | . | .
COc1ccc(/C=C/C(=O)Nc2cccnc2Cl)cc1 | 42 | . | 60 | / | .
O=C(N/N=C/c1ccc(F)cc1)c1cc(-c2ccco2)nc2ccccc12 | . | . | . | . | .
Cc1csc(N/N=C/c2ccc([N+](=O)[O-])cc2)n1 | 31.8 | ? | 67.4 | . | .
CC(=O)Nc1sc(NC(=O)c2ccco2)nc1-c1cccs1 | . | . | . | . | .
FC(F)(F)c1ccccc1/C=N/n1c(COc2ccccc2)n[nH]c1=S | . | . | . | . | .
O=C(NCCS(=O)(=O)N1CCCCC1)c1ccc2c(c1)OCO2 | / | . | / | . | /
COC(=O)c1ccccc1NC(=O)NCc1ccncc1 | . | 13.1µM | . | . | .
O=C1COc2ccc(-c3n[nH]c(=O)c4ccccc34)cc2N1 | . | . | . | . | .
N#CC[C@H](Cc1ccccc1)N1CCN(CCc2ccccc2)CCC1=O | . | 3.7µM | . | . | .
